According to PubChem BioAssay (NCI):
About 79,000 compounds went through this panel and 15% of them were active in at least one assay; those are over-represented in the sample as a whole. The source made the active and inactive calls. No stated cut-off is given here; in the data, active means growth inhibition above about 70%; inactive means the rest.

What was measured:
[1] = NCI Yeast Anticancer Drug Screen. Data for the mec2-1 strain (AID 157); settings: S. cerevisiae mec2-1 strain, hits give high values
Procedure, shortened: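 Each compound was tested on mec2-1 yeast, a strain altered in DNA damage repair or cell cycle control. Growth inhibition is reported relative to vehicle.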

[2] = NCI Yeast Anticancer Drug Screen. Data for the rad14 strain (AID 159);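 further: 0% = growth of vehicle-treated control cultures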; settings: S. cerevisiae rad14 strain growth inhibition, hits give high values
Procedure, shortened: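 Yeast cells carrying a defined DNA-repair defect were exposed to compounds, and growth inhibition was calculated relative to vehicle-treated control cultures.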

[3] = NCI Yeast Anticancer Drug Screen. Data for the sgs1 mgt1 strain (AID 161);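 further: 0% = growth of cultures given vehicle only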; settings: S. cerevisiae sgs1 mgt1 strain, hits give high values
Procedure, shortened: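 Mutant yeast exposed to compound; growth scored against vehicle-only wells.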

[4] = NCI Yeast Anticancer Drug Screen. Data for the CLN2oe strain (AID 163);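 further: 0% = growth of vehicle-only control cultures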; settings: S. cerevisiae CLN2oe strain, hits give high values
Procedure, shortened: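 First, the altered yeast strain was treated with each compound; second, its growth was measured; finally, inhibition was derived by comparison with vehicle controls.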

[5] = NCI Yeast Anticancer Drug Screen. Data for the cln2 rad14 strain (AID 165);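 further: 0% = growth equal to vehicle treated cultures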; settings: S. cerevisiae cln2 rad14 strain, hits give high values
Procedure, shortened: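 Test compounds were added to cln2 rad14 yeast cultures; inhibition of growth was then determined by comparison with vehicle treatment.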

[6] = NCI Yeast Anticancer Drug Screen. Data for the bub3 strain (AID 167); settings: S. cerevisiae bub3 mutant strain, hits give high values
Procedure, shortened: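 Compounds were applied to a genetically altered yeast strain carrying a cell-cycle control defect. Growth inhibition was scored against vehicle-treated controls.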

[7] = NCI Yeast Anticancer Drug Screen. Data for the wt2 strain (AID 169);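 further: 0% = growth of vehicle-treated yeast cultures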; settings: S. cerevisiae wt2 strain growth inhibition, hits give high values
Procedure, shortened: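 The panel's yeast strains carry defined changes in DNA repair or cell cycle genes. Each strain is grown with compound, and growth loss is scored relative to vehicle.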

[8] = NCI Yeast Anticancer Drug Screen. Data for the mlh1 strain (AID 171);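 further: 0% = growth of vehicle-treated control cultures of the same strain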; settings: S. cerevisiae mlh1 strain growth inhibition, hits give high values
Procedure, shortened: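 Inhibition values reflect reduced yeast growth in the presence of compound, referenced to vehicle controls, using a strain chosen for its alteration in DNA repair or cell cycle control.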

[9] = NCI Yeast Anticancer Drug Screen. Data for the sgs1 strain (AID 173);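 further: 0% = growth of vehicle-only control cultures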; settings: S. cerevisiae sgs1 mutant, hits give high values
Procedure, shortened: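 Vehicle-treated cultures served as reference for growth inhibition of a yeast strain altered in DNA damage repair or cell cycle control after compound exposure.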

[10] = NCI Yeast Anticancer Drug Screen. Data for the mlh1 rad18 strain (AID 175); settings: S. cerevisiae mlh1 rad18 strain growth inhibition, hits give high values
Procedure, shortened: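 Inhibition values reflect reduced growth of mutant yeast versus vehicle-treated controls following compound exposure; the mutations affect DNA damage repair.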

[11] = NCI Yeast Anticancer Drug Screen. Data for the rad18 strain (AID 177); settings: S. cerevisiae rad18 mutant growth inhibition, hits give high values
Procedure, shortened: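 Steps: expose repair-mutant yeast to compound; measure growth; express as inhibition relative to vehicle control.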

[12] = NCI Yeast Anticancer Drug Screen. Data for the rad52 strain (AID 147);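 further: 0% = growth of vehicle-treated control cultures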; settings: S. cerevisiae rad52 mutant growth inhibition, hits give high values
Procedure, shortened: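 Inhibition of yeast growth, referenced to vehicle controls, was the measured output for a strain with defective DNA damage repair.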

[13] = NCI Yeast Anticancer Drug Screen. Data for the mgt1 strain (AID 153); settings: S. cerevisiae mgt1 mutant growth inhibition, hits give high values
Procedure, shortened: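 In the mgt1 strain, test compounds were added and growth inhibition was determined relative to vehicle-treated controls.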

[14] = NCI Yeast Anticancer Drug Screen. Data for the rad50 strain (AID 155);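 further: 0% = growth of vehicle-only cultures of the same strain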; settings: S. cerevisiae rad50 strain growth inhibition, hits give high values
Procedure, shortened: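 Yeast carrying a defined DNA repair defect were exposed to test compounds, and growth was compared with vehicle-treated controls to give percent inhibition.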

[15] = NCI Yeast Anticancer Drug Screen. Data for the rad50EPP+ strain (AID 151);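 further: 0% = growth of vehicle-treated control cultures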; settings: S. cerevisiae rad50 mutant strain, hits give high values
Procedure, shortened: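 Genetically defined yeast (rad50EPP+, DNA damage repair alteration) is grown with compound, and inhibition of growth is expressed relative to vehicle-treated controls.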

[16] = at 5.0 µM (retest, dose inferred, filed as 0.5)
[17] = at 50.0 µM (retest, dose inferred, filed as 5.0)

Measured: growth inhibition

CC(=O)N/N=C/C(C)(C)C(C)(C)/C=N/NC(C)=O
active: [3]; [17] 78% | [3]; at 50.0 µM 70% | [7]; at 100.0 µM 88% | [8]; at 100.0 µM 91% | [9]; at 100.0 µM 98% | [10]; [17] 82% | [11]; at 33.0 µM 81% | [11]; at 100.0 µM 93%
inactive: [1]; at 100.0 µM 11% | [2]; at 1.2 µM 3% | [2]; at 3.7 µM 2% | [2]; at 11.0 µM 7% | [2]; at 33.0 µM 39% | [2]; at 100.0 µM 54% | [3]; [16] 15% | [4]; at 1.2 µM 9% | [4]; at 3.7 µM 11% | [4]; at 11.0 µM 11% | [4]; at 33.0 µM 4% | [4]; at 100.0 µM 17% | [5]; [16] 2% | [5]; [17] 20% | [5]; at 50.0 µM 5.8% | [6]; at 1.2 µM -1% | [6]; at 3.7 µM -4% | [6]; [16] 0% | [6]; at 11.0 µM -4% | [6]; at 33.0 µM -7% | [6]; [17] 16% | [6]; at 50.0 µM 35.4% | [6]; at 100.0 µM 16% | [7]; at 1.2 µM -1% | [7]; at 3.7 µM -2% | [7]; at 11.0 µM 7% | [7]; at 33.0 µM 39% | [8]; at 1.2 µM -7% | [8]; at 3.7 µM -5% | [8]; at 11.0 µM -2% | [8]; at 33.0 µM 19% | [9]; at 1.2 µM -6% | [9]; at 3.7 µM -8% | [9]; at 11.0 µM 25% | [9]; at 33.0 µM 67% | [10]; [16] 11% | [10]; at 50.0 µM 59.4% | [11]; at 1.2 µM -10% | [11]; at 3.7 µM 1% | [11]; at 11.0 µM 39%

S=C(Nc1ccc(Cl)cc1)SC1CCCCC1
active: [12]; at 33.0 µM 96% | [12]; at 100.0 µM 98% | [13]; at 33.0 µM 98% | [13]; at 100.0 µM 99% | [14]; at 11.0 µM 96% | [14]; at 33.0 µM 99% | [14]; at 50.0 µM 83.2% | [14]; at 100.0 µM 99% | [1]; at 11.0 µM 93% | [1]; at 33.0 µM 99% | [1]; at 50.0 µM 85.5% | [1]; at 100.0 µM 96% | [2]; at 33.0 µM 97% | [2]; at 100.0 µM 97% | [4]; at 33.0 µM 96% | [4]; at 100.0 µM 99% | [5]; at 50.0 µM 87.7% | [6]; at 33.0 µM 93% | [6]; at 50.0 µM 83% | [6]; at 100.0 µM 98% | [7]; at 11.0 µM 78% | [7]; at 33.0 µM 99% | [7]; at 100.0 µM 98% | [8]; at 33.0 µM 98% | [8]; at 100.0 µM 99% | [9]; at 33.0 µM 98% | [9]; at 100.0 µM 98% | [10]; [17] 91% | [10]; at 50.0 µM 91.8% | [11]; at 33.0 µM 97% | [11]; at 100.0 µM 98%
inactive: [12]; at 1.2 µM 6% | [12]; at 3.7 µM 24% | [12]; at 11.0 µM 34% | [13]; at 1.2 µM 16% | [13]; at 3.7 µM 40% | [13]; at 11.0 µM 33% | [14]; at 1.2 µM -4% | [14]; at 3.7 µM 9% | [14]; [16] 12% | [14]; [17] 65% | [1]; at 1.2 µM -17% | [1]; at 3.7 µM 7% | [1]; [16] 1% | [1]; [17] 40% | [2]; at 1.2 µM -24% | [2]; at 3.7 µM -20% | [2]; at 11.0 µM 27% | [4]; at 1.2 µM -2% | [4]; at 3.7 µM -7% | [4]; at 11.0 µM 43% | [5]; [16] -6% | [5]; [17] 31% | [6]; at 1.2 µM -18% | [6]; at 3.7 µM -36% | [6]; [16] 17% | [6]; at 11.0 µM 25% | [6]; [17] 51% | [7]; at 1.2 µM -35% | [7]; at 3.7 µM -22% | [8]; at 1.2 µM 4% | [8]; at 3.7 µM 19% | [8]; at 11.0 µM 50% | [9]; at 1.2 µM 0% | [9]; at 3.7 µM 2% | [9]; at 11.0 µM 51% | [10]; [16] -2% | [11]; at 1.2 µM -8% | [11]; at 3.7 µM -7% | [11]; at 11.0 µM 48%

Cc1ccc(NN(NC(=O)OC(C)C)C(=O)OC(C)C)cc1
inactive: [12]; at 1.2 µM -2% | [12]; at 3.7 µM -2% | [12]; at 11.0 µM 0% | [12]; at 33.0 µM 8% | [12]; at 100.0 µM 17% | [15]; at 1.2 µM 5% | [15]; at 3.7 µM 13% | [15]; at 11.0 µM 25% | [15]; at 33.0 µM 50% | [15]; at 100.0 µM 64% | [13]; at 1.2 µM 0% | [13]; at 3.7 µM -3% | [13]; at 11.0 µM 1% | [13]; at 33.0 µM 14% | [13]; at 100.0 µM 13% | [14]; at 1.2 µM -1% | [14]; at 3.7 µM 0% | [14]; [16] 3% | [14]; at 11.0 µM -1% | [14]; at 33.0 µM 8% | [14]; [17] 35% | [14]; at 50.0 µM 23.1% | [14]; at 100.0 µM 13% | [1]; at 1.2 µM 3% | [1]; at 3.7 µM 5% | [1]; [16] 1% | [1]; at 11.0 µM 8% | [1]; at 33.0 µM 13% | [1]; [17] 5% | [1]; at 50.0 µM 6.1% | [1]; at 100.0 µM 15% | [2]; at 1.2 µM -2% | [2]; at 3.7 µM -1% | [2]; at 11.0 µM -1% | [2]; at 33.0 µM 1% | [2]; at 100.0 µM 8% | [3]; [16] 15% | [3]; [17] 19% | [3]; at 50.0 µM 29.6% | [4]; at 1.2 µM -3% | [4]; at 3.7 µM -11% | [4]; at 11.0 µM -5% | [4]; at 33.0 µM 1% | [4]; at 100.0 µM 5% | [5]; [16] 14% | [5]; [17] 27% | [5]; at 50.0 µM 28.6% | [6]; at 1.2 µM -5% | [6]; at 3.7 µM -3% | [6]; [16] 17% | [6]; at 11.0 µM -1% | [6]; at 33.0 µM 6% | [6]; [17] 38% | [6]; at 50.0 µM 2.1% | [6]; at 100.0 µM 17% | [8]; at 1.2 µM 0% | [8]; at 3.7 µM 2% | [8]; at 11.0 µM 5% | [8]; at 33.0 µM 7% | [8]; at 100.0 µM 8% | [9]; at 1.2 µM 1% | [9]; at 3.7 µM 1% | [9]; at 11.0 µM 5% | [9]; at 33.0 µM 14% | [9]; at 100.0 µM 15% | [10]; [16] 16% | [10]; [17] 62% | [11]; at 1.2 µM -3% | [11]; at 3.7 µM -4% | [11]; at 11.0 µM 1% | [11]; at 33.0 µM 12% | [11]; at 100.0 µM 21%
active: [10]; at 50.0 µM 78.8%
